Compounds without any hit were thinned out: in the full panel of roughly 79,000, 15% have a hit. Calls of active or inactive are those of the source. Cut-off read from the data, not from the text of the source: active = growth inhibition above about 70%; inactive = the rest.
Columns and labels:
[1] = NCI Yeast Anticancer Drug Screen. Data for the rad50 strain (AID 155);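 note: 0% = growth of vehicle-only cultures of the same strain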; conditions: S. cerevisiae rad50 strain growth inhibition, hits give high values
Summary of the method: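 Readout: growth inhibition relative to vehicle-treated cultures. Compound exposure was carried out in a genetically defined yeast strain deficient in DNA damage repair.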

[2] = NCI Yeast Anticancer Drug Screen. Data for the sgs1 mgt1 strain (AID 161);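 note: 0% = growth of cultures given vehicle only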; conditions: S. cerevisiae sgs1 mgt1 strain, hits give high values
Summary of the method: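 Compounds are added to genetically altered yeast, and growth is compared with cultures given vehicle alone to give percent inhibition.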

[3] = NCI Yeast Anticancer Drug Screen. Data for the cln2 rad14 strain (AID 165);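 note: 0% = growth equal to vehicle treated cultures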; conditions: S. cerevisiae cln2 rad14 strain, hits give high values
Summary of the method: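 Strain: cln2 rad14 yeast, altered in cell cycle control and DNA damage repair. Read-out: growth inhibition vs vehicle.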

[4] = NCI Yeast Anticancer Drug Screen. Data for the bub3 strain (AID 167); conditions: S. cerevisiae bub3 mutant strain, hits give high values
Summary of the method: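 Readout: yeast growth inhibition, expressed relative to vehicle-only wells. The test organism is a mutant strain from a panel with lesions in DNA repair or checkpoint genes.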

[5] = NCI Yeast Anticancer Drug Screen. Data for the mlh1 rad18 strain (AID 175); conditions: S. cerevisiae mlh1 rad18 strain growth inhibition, hits give high values
Summary of the method: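 A repair-deficient yeast strain is exposed to test compound, and growth is scored relative to vehicle-treated controls.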

[6] = NCI Yeast Anticancer Drug Screen. Data for the mec2-1 strain (AID 157); conditions: S. cerevisiae mec2-1 strain, hits give high values
Summary of the method: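 Compounds were applied to mec2-1 yeast cells. Their growth was then compared with that of vehicle-treated cultures to give growth inhibition.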

[7] = at 5.0 µM (retest, dose inferred, filed as 0.5)
[8] = at 50.0 µM (retest, dose inferred, filed as 5.0)

Measured: growth inhibition

c1ccc(-c2nc(N=C3N=c4ccccc4=N3)[nH]c2-c2ccccn2)nc1
inactive: [1]; [7] 59% | [2]; [7] 36% | [3]; [7] 49% | [4]; [7] 58% | [5]; [7] 49%
active: [1]; [8] 96% | [1]; at 50.0 µM 75.1% | [2]; [8] 84% | [3]; [8] 93% | [4]; [8] 80% | [5]; [8] 98% | [5]; at 50.0 µM 75.5%

O=C1C=CC(=O)N1c1cccc2c1CCCC2
active: [1]; [7] 99% | [1]; [8] 99% | [1]; at 50.0 µM 91.9% | [2]; [7] 100% | [2]; [8] 99% | [2]; at 50.0 µM 94.7% | [3]; [7] 99% | [3]; [8] 99% | [3]; at 50.0 µM 93.5% | [4]; [7] 100% | [4]; [8] 99% | [4]; at 50.0 µM 93.6% | [5]; [7] 99% | [5]; [8] 99% | [5]; at 50.0 µM 93.1%

O=C1CCC2(C=C(Br)C(=O)C(Br)=C2)O1
inactive: [1]; [7] 42% | [6]; [7] 46% | [5]; [7] 31%
active: [1]; [8] 87% | [1]; at 50.0 µM 91.8% | [6]; [8] 96% | [6]; at 50.0 µM 93.5% | [2]; [7] 92% | [2]; [8] 99% | [3]; [7] 91% | [3]; [8] 99% | [4]; [7] 92% | [4]; [8] 100% | [5]; [8] 94% | [5]; at 50.0 µM 92.3%

O=[N+]([O-])/C=C/c1cccs1
active: [1]; [7] 95% | [1]; [8] 98% | [6]; [8] 99% | [2]; [8] 100% | [3]; [8] 99% | [4]; [8] 100% | [5]; [8] 98%
inactive: [6]; [7] 33% | [2]; [7] 69% | [3]; [7] 16% | [4]; [7] 48% | [5]; [7] 4%

Cc1ccccc1NC(=O)Cc1csc2[n+]1C(=O)/C(=C/c1ccc([N+](=O)[O-])cc1)S2
inactive: [1]; [7] 22% | [1]; [8] 28% | [1]; at 50.0 µM 15.7% | [2]; [7] -14% | [2]; [8] -4% | [2]; at 50.0 µM 39.6% | [3]; [7] -2% | [3]; [8] 7% | [3]; at 50.0 µM -27.7% | [4]; [7] 8% | [4]; [8] 4% | [4]; at 50.0 µM 8.95% | [5]; [7] 25% | [5]; [8] 37% | [5]; at 50.0 µM 20.5%

CN(Cc1ccccc1)c1ccc(SC#N)cc1
active: [1]; [8] 82% | [1]; at 50.0 µM 81% | [2]; [8] 90% | [2]; at 50.0 µM 79.5% | [4]; [8] 80% | [4]; at 50.0 µM 92.7% | [5]; [8] 85% | [5]; at 50.0 µM 89%
inactive: [1]; [7] -2% | [2]; [7] -5% | [3]; [7] -5% | [3]; [8] -4% | [3]; at 50.0 µM 24.6% | [4]; [7] 6% | [5]; [7] 3%

O=C(NNc1ccccc1)OCc1ccccc1
active: [1]; [8] 79% | [6]; [8] 86% | [2]; [8] 95% | [3]; [8] 97% | [4]; [8] 94% | [5]; [8] 84%
inactive: [1]; [7] 41% | [1]; at 50.0 µM 55% | [6]; [7] 43% | [6]; at 50.0 µM 20.5% | [2]; [7] 42% | [3]; [7] 55% | [4]; [7] 50% | [5]; [7] 29% | [5]; at 50.0 µM 32.5%

COc1cccc(NC(=O)C(C#N)=C(SC)SC)c1
inactive: [1]; [7] 30% | [6]; [7] 25% | [2]; [7] 49% | [3]; [7] 34% | [3]; [8] 41% | [3]; at 50.0 µM 43% | [4]; [7] 42% | [5]; [7] 23% | [5]; [8] 59%
active: [1]; [8] 96% | [6]; [8] 92% | [2]; [8] 95% | [2]; at 50.0 µM 91.2% | [4]; [8] 95% | [4]; at 50.0 µM 91.2% | [5]; at 50.0 µM 90%

CC1(c2ccc(O)cc2)CCC(C(C)(C)c2ccc(O)cc2)CC1 (stereo unspecified)
inactive: [1]; [7] 41% | [6]; [7] 46% | [3]; [7] 60%
active: [1]; [8] 99% | [1]; at 50.0 µM 90.5% | [6]; [8] 100% | [6]; at 50.0 µM 91.9% | [2]; [7] 80% | [2]; [8] 97% | [3]; [8] 97% | [4]; [7] 89% | [4]; [8] 96%

Cc1cc(C)c([I+]c2c(C)cc(C)cc2C)c(C)c1
active: [1]; [8] 95% | [2]; [8] 95% | [3]; [8] 97% | [4]; [8] 98% | [5]; [8] 72% | [5]; at 50.0 µM 71%
inactive: [1]; [7] 10% | [1]; at 50.0 µM 57.8% | [2]; [7] 9% | [2]; at 50.0 µM 60.6% | [3]; [7] 16% | [3]; at 50.0 µM 56.6% | [4]; [7] 52% | [4]; at 50.0 µM 60% | [5]; [7] 16%

Nc1ncnc2c(C3OC(CO)C(O)C3O)c[nH]c12 (stereo unspecified)
inactive: [1]; [7] 26% | [6]; [7] 14% | [2]; [7] 35% | [3]; [7] 28% | [4]; [7] 45% | [5]; [7] 36%
active: [1]; [8] 92% | [6]; [8] 92% | [2]; [8] 96% | [2]; at 50.0 µM 89% | [3]; [8] 82% | [3]; at 50.0 µM 88.2% | [4]; [8] 94% | [4]; at 50.0 µM 71.1% | [5]; [8] 94%

CCCCC(=O)c1ccc([N+](=O)[O-])o1
inactive: [1]; [7] 39% | [6]; [7] 19% | [2]; [7] 26% | [3]; [7] 18% | [4]; [7] 45%
active: [1]; [8] 98% | [6]; [8] 99% | [2]; [8] 100% | [3]; [8] 99% | [4]; [8] 100%

Cc1cccc(N=NC(C#N)C#N)c1
inactive: [1]; [7] 30% | [6]; [7] 10% | [2]; [7] 24% | [3]; [7] -7% | [4]; [7] 1% | [5]; [7] -9%
active: [1]; [8] 95% | [6]; [8] 96% | [2]; [8] 95% | [3]; [8] 86% | [4]; [8] 94% | [5]; [8] 95%

CC(=O)Oc1ccc(OC(C)=O)c2c1CC=CC2
inactive: [1]; [7] 3% | [1]; [8] 2% | [6]; [7] -1% | [6]; [8] 1% | [2]; [7] 2% | [2]; [8] 10% | [3]; [7] 0% | [3]; [8] 11% | [4]; [7] 4% | [4]; [8] 8% | [5]; [7] -20% | [5]; [8] 2%

CC(C)(C)c1cc([N+](=O)[O-])c(O)c([N+](=O)[O-])c1
active: [1]; [8] 89% | [2]; [8] 74% | [4]; [8] 74% | [5]; [8] 81%
inactive: [1]; [7] 36% | [6]; [7] 11% | [6]; [8] 54% | [2]; [7] 15% | [3]; [7] 22% | [3]; [8] 46% | [4]; [7] 18% | [5]; [7] 2%

O=Cc1ccc(O)c(O)c1O
inactive: [1]; [7] -7% | [1]; [8] 66% | [6]; [7] -3% | [6]; [8] 54% | [2]; [7] -6% | [2]; [8] 35% | [3]; [7] 0% | [3]; [8] 36% | [4]; [7] 9% | [5]; [7] -30%
active: [4]; [8] 73% | [5]; [8] 86%

O=C(CBr)C(Br)C(Br)c1ccccc1 (stereo unspecified)
active: [1]; [7] 98% | [1]; [8] 99% | [6]; [7] 99% | [6]; [8] 100% | [2]; [7] 100% | [2]; [8] 98% | [3]; [7] 99% | [3]; [8] 99% | [4]; [7] 100% | [4]; [8] 100% | [5]; [7] 92% | [5]; [8] 99%

CCCCCCCCCC(=O)CCCCCCCCC
inactive: [1]; [7] 48% | [1]; [8] 7% | [6]; [7] 30% | [6]; [8] 8% | [2]; [7] 44% | [2]; [8] 14% | [3]; [7] 22% | [3]; [8] 11% | [4]; [8] 38% | [5]; [7] 32% | [5]; [8] 35%
active: [4]; [7] 92%

CCOS(=O)(=O)CC(C)(C)C
active: [1]; [8] 92% | [6]; [8] 80% | [5]; [8] 86%
inactive: [1]; [7] 7% | [6]; [7] 3% | [2]; [7] 8% | [2]; [8] 59% | [3]; [7] -1% | [3]; [8] 13% | [4]; [7] 4% | [4]; [8] 68% | [5]; [7] -21%

— PubChem BioAssay (NCI)
